High-throughput results: PubChem BioAssay, several laboratories
In the library only some 5.4% were active in any assay of this set; here they are far more common.
CSC inhib: cancer stem cell inhibition | inhibition, % at 7.5 µM | cancer stem cell-like cells viability, luminescence | actives 1.1% (n = 300,000); in the data active means inhibition above about 75%; inconclusive means no clear call, values can overlap the other calls; tested in HMLE shEcad cells
MPTP block: blocks calcium-induced mitochondrial swelling; isolated mouse mitochondria, Ca2+ swelling absorbance, 30 min; inhibition, % at 10 µM; actives 1.4% (n = 360,000);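 active means inhibition of 50% or more, scaled per plate between neutral and stimulator controls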;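 further: 0% = DMSO wells given calcium and 100% = 1 mM EGTA wells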
Calb FLC: C. albicans growth modulation with fluconazole. AID 1979. growth inhibition, % (concentration not given with the values). C. albicans CaCi-2 (fluconazole-resistant clinical isolate) + fluconazole, Alamar Blue growth, 48 h. actives 0.57% (n = 300,000);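 active means growth inhibition above about 58% in most replicates, limit read from the data, passing the limit was not always enough; inconclusive means exactly half the replicates above a set limit; inactive means most replicates below a set limit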;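 further: all wells also contain fluconazole at 8 µg/ml as a sub-toxic cotreatment; 0% = median of DMSO wells and 100% = median of geldanamycin control wells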
SKKanGAS inh: blocks kanamycin growth of S. pyogenes SKKanGAS strain; BacTiter-Glo, 6 h; inhibition, % at 7.5 µM; actives 1.3% (n = 300,000); AID 1662;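 active means mean replicate score, as percent of positive control median, at least 50; inconclusive means mean below 50 but one replicate at or above 50; inactive means mean and every replicate below 50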;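 further: strain carries kanamycin resistance gene driven by streptokinase promoter and grows in 40 µg/ml kanamycin; loss of luminescence reflects streptokinase promoter inhibition or plain growth inhibition; 0% = median of DMSO wells and 100% = positive control at its reference dose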
Beta apoptosis: blocks beta cell apoptosis; protection from apoptosis, % (concentration not given with the values); INS-1E cytokine-induced death, ATP luminescence, 48 h; percent of positive-control rescue, neutral wells zero; actives 0.8% (n = 300,000);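 active means Every replicate reaches about 75%, or at least half do and their mean reaches it too, limit read from the data; inconclusive means At least half of replicates reach the limit but their mean does not; inactive means Under half of replicates reach the limit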;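 further: 0% = cytokine-treated negative control wells and 100% = positive control rescue; higher means more ATP so stronger rescue from cytokine killing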
Mdm2-MdmX inh: disrupts the human Mdm2-MdmX interaction; SaOS-2 split-luciferase Mdm2/MdmX complementation, luminescence; inhibition, % at 8 µM; actives 3% (n = 330,000); AID 485346;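 active means inhibition of at least 50% at 8 µM in the primary screen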
Target sequence (O15151 whole entry, looked up): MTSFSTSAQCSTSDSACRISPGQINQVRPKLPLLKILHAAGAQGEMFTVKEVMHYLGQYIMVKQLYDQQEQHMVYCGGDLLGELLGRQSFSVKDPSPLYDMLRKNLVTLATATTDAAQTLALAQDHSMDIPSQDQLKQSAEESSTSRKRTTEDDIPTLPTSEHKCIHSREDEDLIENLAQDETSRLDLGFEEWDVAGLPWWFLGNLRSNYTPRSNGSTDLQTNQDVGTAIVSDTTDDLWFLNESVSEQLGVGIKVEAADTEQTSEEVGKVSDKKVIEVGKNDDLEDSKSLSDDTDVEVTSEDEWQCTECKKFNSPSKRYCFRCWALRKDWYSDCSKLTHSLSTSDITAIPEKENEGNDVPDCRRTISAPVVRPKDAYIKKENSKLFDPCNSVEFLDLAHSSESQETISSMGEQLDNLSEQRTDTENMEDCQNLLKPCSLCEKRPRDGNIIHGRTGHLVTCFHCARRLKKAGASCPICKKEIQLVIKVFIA
Target sequence (Q00987 whole entry, looked up): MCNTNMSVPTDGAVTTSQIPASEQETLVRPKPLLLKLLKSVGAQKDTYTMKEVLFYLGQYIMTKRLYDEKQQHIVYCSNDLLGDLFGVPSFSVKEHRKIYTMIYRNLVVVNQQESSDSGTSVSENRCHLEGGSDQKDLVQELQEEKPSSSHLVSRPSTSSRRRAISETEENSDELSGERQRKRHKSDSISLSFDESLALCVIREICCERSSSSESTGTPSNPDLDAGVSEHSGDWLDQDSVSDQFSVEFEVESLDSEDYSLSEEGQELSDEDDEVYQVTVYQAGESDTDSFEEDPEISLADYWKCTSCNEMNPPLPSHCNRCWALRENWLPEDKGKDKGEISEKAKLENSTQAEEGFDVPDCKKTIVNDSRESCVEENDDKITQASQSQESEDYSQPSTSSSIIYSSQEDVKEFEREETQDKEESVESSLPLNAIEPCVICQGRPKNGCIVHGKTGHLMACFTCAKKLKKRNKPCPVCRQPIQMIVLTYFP
* = called active by the depositor; ? = inconclusive; nt = no result given.

SMILES	CSC inhib	MPTP block	Calb FLC	SKKanGAS inh	Beta apoptosis	Mdm2-MdmX inh
COc1ccc(-c2coc3c(C)c4oc(=O)c(CCC(=O)O)c(C)c4cc23)cc1	nt	1	32	53*	nt	11
O=C(Nc1cc(C(F)(F)F)ccc1N1CCCCC1)c1ccc(Br)o1	82*	5	5	0	1	14
C[C@@H]1CC=C[C@@H]2[C@H]1C(=O)N(Cc1ccccc1)[C@H]2c1cccc(C#Cc2ccccc2)c1	nt	0	nt	nt	nt	36
O=C(COC(=O)COc1ccc(Cl)cc1)NCc1cccs1	10	25	5	-10	-2	8
CCOc1ccc(-c2nnc3ccc(SC(C)C)nn23)cc1	6	1	-8	57*	9	29
COC(c1ccccc1)c1nnc(CCC(=O)NCc2ccc3ncccc3c2)o1 (configuration not stated)	-8	2	14	1	-9	-15
Cc1cc(C)nc(NC(=NCCc2c[nH]c3ccccc23)NC(=O)Nc2ccc(Cl)cc2)n1	97*	3	3	20	20	39
CC(=O)OCC1=C(C(=O)O)N2C(=O)C(NC(=O)C(C)Cn3cc(Cl)cn3)C2SC1 (configuration not stated)	-9	-3	-13	115*	-7	26
COc1ccc(-c2cc3nc[nH]c(=O)c3s2)cc1	3	-1	5	56*	2	-65
CC(=O)NC/C(C)=N\Nc1ccc([N+](=O)[O-])cc1	21	18	113*	7	5	-14
COc1ccc(CN2C(=O)c3ccccc3C(/C=N\OCc3ccc(F)cc3)C2=O)cc1 (configuration not stated)	-10	-1	6	24	-8	44
CC1CN2C(c3ccc(Cl)cc3)=CSC2=N1 (configuration not stated)	-8	-1	-16	-5	3	-4
O=C(O)C1C=CC(C(=O)O)c2ccccc21 (configuration not stated)	nt	0	nt	nt	nt	nt
C=CCN(c1ccccc1)S(=O)(=O)c1cccc(C(=O)Nc2ncccc2O)c1	-1	1	-11	6	-3	-3
O=C(N/N=C/c1ccncc1)c1ccc(COc2cccc3cccnc23)cc1	1	-1	-12	-6	-5	29
COc1cc(OC)c(NC(=S)Nc2cccc(C)c2)cc1Cl	5	1	?	-11	2	11
CN(C)Cc1ccccc1CNC(=O)c1cccc(S(=O)(=O)Nc2ccc3c(c2)OCO3)c1	nt	1	nt	nt	nt	nt
O=C(NC(=S)NNC(=O)c1ccccc1O)c1cccs1	nt	-2	16	90*	5	32
C/C(=N\NC(=O)C1CCCC1)c1ccc(Cl)c(Cl)c1	10	1	112*	nt	5	-31
CC(C)c1nc(SCC(=O)NC2CCCC2)c2ccccc2n1	1	-1	-10	18	0	13
O=C(N/N=C/c1c(O)n(-c2ccccc2Cl)c(=O)c2ccccc12)C1COc2ccccc2O1 (configuration not stated)	25	4	-8	79*	13	16
CCCCCCSc1cc(-c2nc3cnccn3c2NCc2ccccc2)ccc1OC	nt	1	4	65*	-5	25
O=C(COc1ccc2c(-c3ccccc3)cc(=O)oc2c1)NCCN1CCOCC1	29	0	-3	-8	-1	-11
COc1ccccc1Sc1nc(-c2ccccn2)ncc1OC	3	-1	3	83*	32	27
Cc1ccc(-c2csc3nc[nH]c(=S)c23)cc1C	-1	1	-6	93*	20	49
SMILES	CSC inhib	MPTP block	Calb FLC	SKKanGAS inh	Beta apoptosis	Mdm2-MdmX inh
C/C(=N\Nc1ncc(Cl)cc1Cl)c1ccccn1	nt	0	98*	58*	nt	nt
CCOC(=O)Cn1c(=O)oc2cc(S(=O)(=O)N3CCCC(C)C3)ccc21 (configuration not stated)	7	1	-1	-6	2	1
CCOC(=O)N1CCC2(CC1)C(C#N)=C(N)Oc1c2c(C)nn1-c1cccc(Cl)c1	22	3	-9	17	-3	0
CC1(C)CC(=O)c2sc(NC(=O)c3ccccc3)nc2C1	-6	nt	3	4	5	-122
Cc1ccc(NC(=S)NC(=O)c2ccc(-c3ccc(Cl)cc3)o2)c(O)c1	13	3	?	68*	3	7
Cc1oc(C(C)(C)C)cc1C(=O)NC1CCN(Cc2ccccc2)CC1	16	-1	-26	-2	4	10
CN(C)CCOC(=O)c1sc2ccccc2c1Cl	-5	1	110*	-7	2	30
N#Cc1c(N)nc2c(c1-c1cccc(O)c1)CCCCCC2	82*	1	15	-9	-3	35
C(=N\Nc1nc2ccccc2[nH]1)/c1c[nH]c2ccccc12	-4	39	2	64*	119*	-7
O=C(c1cccc(S(=O)(=O)N2CCN(c3ccc(F)cc3)CC2)c1)N1CCCC1	3	0	nt	nt	6	-9
CCC(NC(=S)NC1CCCCC1)c1ccc(C(C)C)cc1 (configuration not stated)	12	25	-21	65*	34	31
Cc1cccn2c(=O)c3cc(C(=O)NCCN4CCOCC4)c(=N)n(CCN4CCOCC4)c3nc12	nt	0	-17	-8	0	23
CC(C)N(Cc1nccn1C)C(=O)c1cc(COc2ccc3ncccc3c2)on1	-5	26	6	-5	4	29
COC(=O)c1cc(C(=O)OC)n(Cc2ccc(F)cc2)c1C	-3	0	6	-3	-4	-21
CCCCN1Cc2cc(C(=O)c3cc(OC)ccc3O)cnc2NC1=O	4	2	-5	2	-8	31
Cc1ccc(C)c(CN2C(=O)c3ccccc3S(=O)(=O)c3ccc(C(=O)N4CCN(C)CC4)cc32)c1	-10	0	-12	7	4	15
CN(c1ccc(O)cc1)c1nc(-c2cccs2)cs1	-5	8	2	3	-8	-277
COc1ccc(C2CC(C(F)(F)F)n3ncc(C(=O)Nc4cccc(O)c4)c3N2)cc1OC (configuration not stated)	-6	-9	0	5	3	6
O=C(Nc1ccc(Cl)cc1)N1CCN(c2ccc3nnc(-c4ccc(F)cc4)n3n2)CC1	46	18	5	63*	8	27
CSc1ccccc1OCc1cc(C(=O)N2CCN(C3CCCC3)C(=O)C2)no1	-9	1	-4	-2	0	-12
NS(=O)(=O)c1cccc(NC(=O)COC(=O)c2cc(-c3ccc(Cl)cc3)nc3ccccc23)c1	17	1	17	91*	1	-23
CS(=O)(=O)NN1C(=O)c2ccccc2NC1c1cccc2cccnc12 (configuration not stated)	2	0	80*	-3	5	-24
Cc1ccc(C(C)C)c(OCc2ccc(C(=O)N/N=C/c3ccc(O)cc3O)cc2)c1	101*	3	1	87*	116*	nt
CCOC(=O)Nc1sc2nc(C)cc(C)c2c1-n1cccc1	3	1	-2	0	-1	31
O=C(O)Cn1c(=O)c2c(c3ccccc31)CCC2	-1	0	-3	1	0	8
FC(F)(F)c1cccc(NC(=S)N2CCN(c3cccc(C(F)(F)F)c3)CC2)c1	-4	22	1	-1	-18	22
CCCc1nc2ccccc2c(C(=O)OCC(=O)Nc2ccc(S(=O)(=O)N3CCOCC3)cc2)c1CC	91*	33	8	?	8	38
Cc1nnc(SCc2cccc([N+](=O)[O-])c2)[nH]c1=O	nt	-1	-24	2	3	-16
